{
  "source": "PubChem BioAssay (NCATS)",
  "note": "Records with an inconclusive call do not appear. A call without a number means that no potency is given here. The source made the active and inactive calls. Calls come from the whole dose curve; as a rule, active = well fitted curve in the direction sought with a large enough effect in the repeat runs; inconclusive = weak or mixed curves; inactive = no such curve, though single readings can be large; an effect the other way counts as inactive or inconclusive. Note: nearly all actives have a fitted effect of over 55% in size. Potency is the fitted concentration of half-maximal effect.",
  "data": [
    {"molecular_target": "Cytochrome P450 2D6 (Homo sapiens) (UniProt P10635)", "sequence (P10635 whole entry, looked up)": "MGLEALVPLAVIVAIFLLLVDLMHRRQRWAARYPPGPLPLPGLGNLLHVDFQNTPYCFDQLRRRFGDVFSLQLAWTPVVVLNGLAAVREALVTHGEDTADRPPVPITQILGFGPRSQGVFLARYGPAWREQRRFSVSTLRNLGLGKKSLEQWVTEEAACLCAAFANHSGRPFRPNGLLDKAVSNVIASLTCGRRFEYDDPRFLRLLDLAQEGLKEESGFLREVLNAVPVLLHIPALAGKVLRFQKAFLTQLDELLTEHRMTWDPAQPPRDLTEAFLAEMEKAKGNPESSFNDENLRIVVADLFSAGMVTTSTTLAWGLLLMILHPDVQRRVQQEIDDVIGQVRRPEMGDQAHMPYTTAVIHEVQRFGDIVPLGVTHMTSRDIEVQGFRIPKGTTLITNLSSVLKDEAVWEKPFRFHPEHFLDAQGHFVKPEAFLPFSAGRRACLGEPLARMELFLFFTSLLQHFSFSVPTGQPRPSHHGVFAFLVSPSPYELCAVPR", "test": "Cytochrome P450 family 2 subfamily D member 6 (CYP2D6) small molecule antagonists: luciferase biochemical (cell-free) qHTS assay (AID 1645840)", "settings": "P450-Glo CYP2D6 enzyme, luciferin luminescence, 1 h; series mostly up to 57.4 µM", "method_in_brief": "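P450-Glo luminescent screen: recombinant CYP2D6 enzyme–proluciferin substrate mix preincubated with compound 10 min at room temperature, then NADPH regeneration added for 1 h at room temperature. Detection reagent added for 20 min; luciferin light read as relative luminescence units.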", "values": [
      {"smiles": "C=CCOc1cc(Cl)ccc1C(=O)NCCN(CC)CC", "Potency": "0.275 µM (active)"},
      {"smiles": "CCN(CC)CC(=O)Oc1ccc(NC(C)=O)cc1", "Potency": "inactive"},
      {"smiles": "CCC(C(=O)OCCN1CCOC(c2ccccc2)C1C)c1ccccc1", "note": "(stereo unspecified)", "Potency": "1.74 µM (active)"},
      {"smiles": "CCn1ccc(NS(=O)(=O)c2ccc(N)cc2)nc1=O", "Potency": "inactive"},
      {"smiles": "COC(=O)c1cc(S(N)(=O)=O)ccc1OC", "Potency": "inactive"},
      {"smiles": "CCCCOC(=O)CCCCCCCCC(=O)OCCCC", "Potency": "inactive"},
      {"smiles": "O=C1CC[C@H](C(=O)N2CCCCC2)N1", "Potency": "inactive"},
      {"smiles": "CCCC(=O)OCOC(=O)C1=C(C)NC(C)=C(C(=O)OC)C1c1cccc(Cl)c1Cl", "note": "(stereo unspecified)", "Potency": "16.2 µM (active)"},
      {"smiles": "CC1(C)O[C@@H]2C[C@H]3[C@@H]4C[C@H](F)C5=CC(=O)C=C[C@]5(C)[C@@]4(F)[C@@H](O)C[C@]3(C)[C@]2(C(=O)CO)O1", "Potency": "inactive"},
      {"smiles": "CCOC(=O)Oc1ccc(CCNC(=O)[C@H](CCSC)NC(C)=O)cc1OC(=O)OCC", "Potency": "inactive"},
      {"smiles": "NC(=O)COCCN1CCN(C(c2ccccc2)c2ccc(Cl)cc2)CC1", "note": "(stereo unspecified)", "Potency": "inactive"},
      {"smiles": "Nc1ncnc2c1ncn2Cc1c(F)cccc1Cl", "Potency": "inactive"},
      {"smiles": "O=c1[nH]c(=O)n([C@H]2O[C@H](CO)[C@@H](O)[C@@H]2O)cc1/C=C\\Br", "Potency": "inactive"},
      {"smiles": "CCOC(=O)C(O)c1ccccc1", "note": "(stereo unspecified)", "Potency": "inactive"},
      {"smiles": "CCOc1ccccc1OCC1CNCCO1", "note": "(stereo unspecified)", "Potency": "inactive"},
      {"smiles": "C1=CC2C3C=CC(C3)C2C1", "note": "(stereo unspecified)", "Potency": "inactive"},
      {"smiles": "CC(C)=CCC/C(C)=C/CC/C(C)=C/CCC(=O)OC/C=C(\\C)CCC=C(C)C", "Potency": "inactive"},
      {"smiles": "O=C(O)CCCC[C@@H]1SC[C@@H]2NC(=O)N[C@@H]21", "Potency": "inactive"},
      {"smiles": "O=C(Oc1ccccc1)c1cccc(C(=O)Oc2ccccc2)c1", "Potency": "30.7 µM (active)"}
    ]},
    {"molecular_target": "Cytochrome P450 2C9 (Homo sapiens) (UniProt P11712)", "sequence (P11712 whole entry, looked up)": "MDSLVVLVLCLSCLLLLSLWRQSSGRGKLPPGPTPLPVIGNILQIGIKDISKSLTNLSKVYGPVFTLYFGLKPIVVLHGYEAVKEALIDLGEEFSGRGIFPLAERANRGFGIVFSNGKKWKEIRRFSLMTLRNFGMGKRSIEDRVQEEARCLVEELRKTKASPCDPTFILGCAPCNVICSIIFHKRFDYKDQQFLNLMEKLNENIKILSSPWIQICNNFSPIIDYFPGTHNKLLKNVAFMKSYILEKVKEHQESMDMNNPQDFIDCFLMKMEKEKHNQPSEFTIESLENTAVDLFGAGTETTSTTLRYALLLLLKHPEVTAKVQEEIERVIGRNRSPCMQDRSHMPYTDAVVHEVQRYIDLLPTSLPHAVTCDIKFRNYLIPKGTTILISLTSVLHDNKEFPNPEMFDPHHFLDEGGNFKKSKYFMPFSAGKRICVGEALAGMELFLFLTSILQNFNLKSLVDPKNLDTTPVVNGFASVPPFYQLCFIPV", "test": "Cytochrome P450 family 2 subfamily C member 9 (CYP2C9) small molecule antagonists: luciferase biochemical (cell-free) qHTS assay (AID 1645842)", "settings": "P450-Glo CYP2C9 enzyme assay, luciferin luminescence; series mostly up to 57.4 µM", "method_in_brief": "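Luminescence, after 20 min with luciferin detection reagent, reflected CYP2C9 turnover during a 1 h NADPH-driven reaction at 37C. Enzyme-substrate mix contained 0.4% bovine serum albumin and was preincubated with compound 10 min at room temperature.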", "values": [
      {"smiles": "CC(=O)O[C@@H]1CC2C3CCc4cc(OC(=O)c5ccccc5)ccc4C3CCC2(C)[C@H]1OC(C)=O", "note": "(stereo partly specified)", "Potency": "inactive"},
      {"smiles": "CN1C(CSCC(F)(F)F)Nc2cc(Cl)c(S(N)(=O)=O)cc2S1(=O)=O", "note": "(stereo unspecified)", "Potency": "inactive"},
      {"smiles": "O=C(O)c1ccc(OCCN2CCCCC2)cc1", "Potency": "inactive"},
      {"smiles": "CC(=O)OC[C@H]1O[C@@H](OC(C)=O)[C@H](OC(C)=O)[C@@H]1OC(C)=O", "Potency": "inactive"},
      {"smiles": "CC(=O)OCC(=O)[C@@]1(O)[C@H](OC(C)=O)C[C@H]2[C@@H]3CCC4=CC(=O)C=C[C@]4(C)[C@@]3(F)[C@@H](O)C[C@@]21C", "Potency": "inactive"},
      {"smiles": "O=P(O)(O)OCC(O)CO", "note": "(stereo unspecified)", "Potency": "inactive"},
      {"smiles": "CN(C)CCCOC1(Cc2ccccc2)CCCCCC1", "Potency": "inactive"},
      {"smiles": "Cc1ccc(C(C)OC(=O)C2(C)CCC(C(=O)O)C2(C)C)cc1", "note": "(stereo unspecified)", "Potency": "inactive"},
      {"smiles": "COC(=O)CCCCC(CCSS/C(CCO)=C(\\C)N(C=O)Cc1cnc(C)nc1N)SC(C)=O", "note": "(stereo unspecified)", "Potency": "inactive"},
      {"smiles": "N#C/C(=C1/SC[C@@H](c2ccc(Cl)cc2Cl)S1)n1ccnc1", "Potency": "0.436 µM (active)"},
      {"smiles": "Cc1cnc(NS(=O)(=O)c2ccc(N)cc2)nc1", "Potency": "inactive"},
      {"smiles": "CCO[C@H](Cc1ccc(OCCc2ccc(OS(C)(=O)=O)cc2)cc1)C(=O)O", "Potency": "inactive"},
      {"smiles": "OC[C@]1(O)OC[C@@H](O)[C@H](O)[C@@H]1O", "Potency": "inactive"},
      {"smiles": "CO/N=C(\\C(=O)O)c1csc(NC(=O)CCl)n1", "Potency": "inactive"},
      {"smiles": "CN(C)CCN1CCN(c2cccc(Cl)c2)C1=O", "Potency": "inactive"},
      {"smiles": "CC(=O)c1ccc(O)c(C(N)=O)c1", "Potency": "inactive"},
      {"smiles": "CN1C(=O)c2ccccc2C1=O", "Potency": "inactive"},
      {"smiles": "C=CCOc1cc(Cl)ccc1C(=O)NCCN(CC)CC", "Potency": "inactive"},
      {"smiles": "CCN(CC)CC(=O)Oc1ccc(NC(C)=O)cc1", "Potency": "inactive"},
      {"smiles": "CCC(C(=O)OCCN1CCOC(c2ccccc2)C1C)c1ccccc1", "note": "(stereo unspecified)", "Potency": "2.19 µM (active)"},
      {"smiles": "CCn1ccc(NS(=O)(=O)c2ccc(N)cc2)nc1=O", "Potency": "inactive"},
      {"smiles": "COC(=O)c1cc(S(N)(=O)=O)ccc1OC", "Potency": "inactive"},
      {"smiles": "CCCCOC(=O)CCCCCCCCC(=O)OCCCC", "Potency": "19 µM (active)"},
      {"smiles": "O=C1CC[C@H](C(=O)N2CCCCC2)N1", "Potency": "inactive"},
      {"smiles": "CCCC(=O)OCOC(=O)C1=C(C)NC(C)=C(C(=O)OC)C1c1cccc(Cl)c1Cl", "note": "(stereo unspecified)", "Potency": "2.04 µM (active)"},
      {"smiles": "CC1(C)O[C@@H]2C[C@H]3[C@@H]4C[C@H](F)C5=CC(=O)C=C[C@]5(C)[C@@]4(F)[C@@H](O)C[C@]3(C)[C@]2(C(=O)CO)O1", "Potency": "inactive"},
      {"smiles": "NC(=O)COCCN1CCN(C(c2ccccc2)c2ccc(Cl)cc2)CC1", "note": "(stereo unspecified)", "Potency": "inactive"},
      {"smiles": "Nc1ncnc2c1ncn2Cc1c(F)cccc1Cl", "Potency": "inactive"},
      {"smiles": "O=c1[nH]c(=O)n([C@H]2O[C@H](CO)[C@@H](O)[C@@H]2O)cc1/C=C\\Br", "Potency": "inactive"},
      {"smiles": "CCOC(=O)C(O)c1ccccc1", "note": "(stereo unspecified)", "Potency": "inactive"},
      {"smiles": "CCOc1ccccc1OCC1CNCCO1", "note": "(stereo unspecified)", "Potency": "inactive"},
      {"smiles": "C1=CC2C3C=CC(C3)C2C1", "note": "(stereo unspecified)", "Potency": "inactive"}
    ]}
  ]
}
